TDP1 cell noCPT: qHTS for Inhibitors of human tyrosyl-DNA phosphodiesterase 1 (TDP1): qHTS in cells in absence of CPT; DT40 Tdp1-/- hTDP1 cells, no CPT, ATP luminescence, 48 h; Potency, µM (series often up to 46.2 µM), for the others: at the top dose activity change, negative = growth inhibition, hits mostly inhibitors; actives 15% (n = 420,000); AID 686978, 2013; note: potency is the fitted concentration of half-maximal effect; % is set by controls: 0 for no effect and ±100 for the full control effect; nearly all actives have a fitted effect of over 55% in size
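No-CPT arm: Tdp1-/-;hTDP1 DT40 cells (400/well) plus compounds, incubated ≥48 hr at 37 °C. Readout CellTiter-Glo luminescence.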
TGFb SMAD3 inh: qHTS for Inhibitors of TGF-b | AID 588855, 2011 | Potency, µM (doses to about 46.1 µM), for the others: top-dose activity, negative = inhibition, usual class: inhibitors | actives 1.2% (n = 410,000) | HepG2 CAGA-GFP TGF-b/SMAD3 reporter, GFP fluorescence, 18 h; TGF-beta stimulated, 500 pg/mL final; note: potency is the fitted concentration of half-maximal effect; % is set by controls: 0 for no effect and ±100 for the full control effect; nearly all actives have a fitted effect of over 65% in size
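Inhibition of TGF-beta-driven CAGA-GFP reporter expression in HEPG2 cells is measured by cellular GFP fluorescence after 18 h stimulation with 500 pg/mL recombinant TGF-beta in 1% FBS medium at 37 degrees C.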
ASM inhibitor: Inhibitors of Secretory Acid Sphingomyelinase (S-ASM): qHTS. Sphingomyelin phosphodiesterase (Homo sapiens), P17405. placental ASM, HMU-PC fluorogenic substrate, 60 min. Potency, µM (top dose mostly 57.5 µM), for the others: at the highest dose activity change, negative = inhibition, most hits filed as inhibitors. actives 0.006% (n = 340,000). AID 504937, 2011; note: potency is the fitted concentration of half-maximal effect
Target sequence (P17405 47-631 limits assumed): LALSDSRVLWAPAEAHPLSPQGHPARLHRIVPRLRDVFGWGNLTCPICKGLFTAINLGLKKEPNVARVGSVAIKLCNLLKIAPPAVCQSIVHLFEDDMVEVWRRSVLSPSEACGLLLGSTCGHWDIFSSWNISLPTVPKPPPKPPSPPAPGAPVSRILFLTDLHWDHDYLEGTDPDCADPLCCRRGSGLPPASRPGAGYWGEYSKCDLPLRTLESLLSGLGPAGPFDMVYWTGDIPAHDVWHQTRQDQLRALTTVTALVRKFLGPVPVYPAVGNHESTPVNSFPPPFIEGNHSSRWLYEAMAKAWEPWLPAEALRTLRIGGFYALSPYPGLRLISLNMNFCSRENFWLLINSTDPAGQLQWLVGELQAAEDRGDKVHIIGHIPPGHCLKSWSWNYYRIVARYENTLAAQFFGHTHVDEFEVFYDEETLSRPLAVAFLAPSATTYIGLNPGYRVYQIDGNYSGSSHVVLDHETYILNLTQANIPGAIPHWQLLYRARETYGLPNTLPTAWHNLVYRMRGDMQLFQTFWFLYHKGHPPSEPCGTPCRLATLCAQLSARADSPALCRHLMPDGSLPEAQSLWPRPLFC
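Fluorogenic HMU-PC substrate (9 uM final) is turned over by placental ASM in 60 min at 37 C after a 10 min compound preincubation. Reaction ended by alkaline stop (pH 10), with fluorescence read at 386/447 nm.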
HepG2 tox: qHTS for Inhibitors of TGF-b: Cytotox Counterscreen | HepG2 CAGA-GFP viability, ATP luminescence, 18 h | Potency, µM (top dose mostly 46.1 µM), without a hit: top-dose activity change, negative = cytotoxicity, most hits filed as cytotoxic | actives 0.76% (n = 410,000) | AID 588856, 2011; note: potency is the fitted concentration of half-maximal effect
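CellTiter-Glo luminescence gave cytotoxicity after 18 hours at 37 degrees C. The cells were HepG2 CAGA-GFP in 1% FBS DMEM, stimulated with 500 pg/mL TGF-beta after compound addition. %Activity was normalised to no-cell wells (complete cell-killing) and DMSO (no toxicity), and curves were fitted and classified.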
TDP1 cell CPT: qHTS for Inhibitors of human tyrosyl-DNA phosphodiesterase 1 (TDP1): qHTS in cells in presence of CPT. chicken DT40 Tdp1-/-;hTDP1 cells + 20 nM CPT, ATP luminescence, 48 h. Potency, µM (titrated, usually from 46.2 µM), without a hit: at the top dose activity change, negative = growth inhibition, most hits filed as inhibitors. actives 12% (n = 420,000); note: potency is the fitted concentration of half-maximal effect; % is set by controls: 0 for no effect and ±100 for the full control effect; nearly all actives have a fitted effect of over 55% in size
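Chicken DT40 Tdp1-/- cells complemented with human TDP1, 400 cells/well, exposed to compounds plus 20 nM camptothecin for at least 48 h at 37 C; viability read as ATP content by CellTiter-Glo luminescence.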
IL-1B inflam inh: qHTS for Inhibitors of Inflammasome Signaling: IL-1-beta AlphaLISA Primary Screen | actives 4.7% (n = 360,000) | activity change, % at 57.5 µM | THP-1 LPS/ATP IL-1B secretion, AlphaLISA, 16 h; active compounds read low; in the data active = activity change below about -50%; inconclusive = mostly about -30% to -49%; note: % is set by controls: 0 for no effect and ±100 for the full control effect
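THP-1 cells pretreated 1 hr with compounds (up to 57.5 uM final), then stimulated with LPS (250 ng/mL final) plus ATP (1.25 mM final); secreted IL-1B measured by AlphaLISA after 16 hr, decreased signal indicating inhibition.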
* hit, by the source's call; ? = inconclusive; . = not tested or not shown. Only some compounds are listed: those with a hit (about 19% of all), similar ones and a draw of the others. Unless noted, calls come from the whole dose curve; as a rule, active = well fitted curve in the direction sought with a large enough effect; inconclusive = small, poorly fitted or top-dose-only effect, or another doubt; inactive = no such curve, though single readings can be large; an effect the other way counts as inactive or inconclusive.

SMILES	TDP1 cell noCPT	TGFb SMAD3 inh	ASM inhibitor	HepG2 tox	TDP1 cell CPT	IL-1B inflam inh
N#Cc1ccc(-c2cn(-c3ccccc3)c3[n+]2CCCS3)cc1	-23%	-6%	-3%	-191%	5%	13
S=C(N/N=C/c1ccc2ncccc2c1)Nc1ccccc1	21µM*	?	-16%	1%	23µM*	-11
CC(=O)Nc1sc(C)c(C)c1C(=O)OCC(=O)N(CC(C)C)c1c(N)n(Cc2ccccc2)c(=O)[nH]c1=O	5.8µM*	-2%	4%	-9%	23µM*	2
CCOc1ccc(CCNC(=O)CSc2nn(-c3ccc(C)c(Cl)c3)c(=S)s2)cc1OCC	?	10%	-3%	-2%	?	19
O=C(O)CSc1ncnc2sc(-c3ccccc3)cc12	-4%	0%	11%	-15%	-2%	-4
CCOC(=O)CSC1=C(C#N)C(c2ccccc2OC)CC(=O)N1 (centres undefined)	16µM*	-3%	-2%	-5%	16µM*	41
O=C(c1sccc1Cl)N1CCN(Cc2ccc3c(c2)OCO3)CC1	?	?	-2%	5%	3%	-81*
CC(C)COc1ccc(-c2nn(-c3ccccc3)cc2CO)cc1	?	?	-15%	-135%	21µM*	-11
Cc1cc(NS(=O)(=O)c2ccc(NC(=O)CCCOc3ccccc3C)cc2)nc(C)n1	-9%	-2%	-3%	-24%	-4%	29
CCOC(=O)C1=C(CN2CC(C)CC(C)C2)NC(=O)NC1c1ccc2c(c1)OCO2 (centres undefined)	26µM*	-10%	-2%	5%	?	0
CC1=C(C(=O)OCC2CCCO2)C(c2ccsc2)C2=C(CCCC2=O)N1 (centres undefined)	?	0%	291%	10%	7%	10
COc1ccc(CCc2cc(OC)c(OC)c(OC)c2)cc1	0.58µM*	?	2%	-9%	0.82µM*	36
NC(=O)c1ccccc1NC(=O)CC1(CC(=O)O)CCCC1	13%	2%	1%	11%	7%	15
COc1ccccc1CN(CC(=O)NCc1ccc2c(c1)OCO2)C(=O)c1ccc2c(c1)OCCO2	21µM*	-1%	-2%	3%	?	0
O=S(=O)(NC1c2cccc3cccc(c23)C1Sc1ncccn1)c1ccc(Cl)cc1 (centres undefined)	?	?	-9%	12%	?	8
O=C(Nc1ccccc1)OC[C@@H]1C=CS(=O)(=O)N1Cc1ccc(Br)cc1	?	-18%	.	-28%	?	-68*
CC(C)(C)C(O)/C=C/c1ccc2c(c1)OCO2 (centres undefined)	-23%	.	.	.	-26%	.
O=C(c1ccc(S(=O)(=O)Nc2ccc(F)cc2)cc1)N1CCN(C(=O)c2ccco2)CC1	12µM*	-3%	0%	-20%	13µM*	19
O=[N+]([O-])/C=C/c1cc2ccccc2[nH]1	18µM*	?	-10%	20µM*	21µM*	-4
O=c1c2sc(-c3ccccc3)cc2nc2n1CCCCC2	12µM*	0%	-3%	-29%	-21%	.
Cc1cc(C)nc(SCc2nnc(SCC(=O)Nc3nc(-c4ccccc4)cs3)n2C)n1	26µM*	-15%	-5%	4%	?	3
COc1ccc(N/N=C(\C#N)C(N)=O)cc1	-1%	-15%	-9%	10%	11%	-15
CCCOc1ccc(C(=O)NNC(=S)NC(C)=O)cc1	3.3µM*	-19%	-1%	-15%	2.6µM*	63
COc1ccc(C)cc1NC(=O)C(c1ccccc1)N1CCN(CC(=O)NC2CC2)CC1 (centres undefined)	?	-16%	0%	-29%	?	2
Cc1ccc(N(CC(=O)NC2CCCCC2)S(=O)(=O)c2c(C)nn(C)c2C)cc1	5%	-1%	0%	7%	-2%	4
SMILES	TDP1 cell noCPT	TGFb SMAD3 inh	ASM inhibitor	HepG2 tox	TDP1 cell CPT	IL-1B inflam inh
COc1cc(C(=O)NC(C)C2CC3CCC2C3)cc(OC)c1OC (centres undefined)	?	4%	-1%	6%	?	18
C/C1=C\CCC2C(/C=C(\C)CC1)OC(=O)C2CN1CCCCC1 (centres undefined)	?	?	0%	-49%	10µM*	.
Cc1nnc(SCCCn2c(N3CCN(c4ccccc4)CC3)nc3c2c(=O)[nH]c(=O)n3C)s1	?	2%	0%	1%	?	-29
CN(C)c1nccc(Nc2ccccc2)c1C#N	21µM*	0%	1%	2%	?	-10
CCCCNC(=O)C(CC)(ONc1ccccc1C(F)(F)F)c1ccccc1OC (centres undefined)	16µM*	15%	-1%	-4%	?	?
NC(=O)C1CC(=O)N(c2ccc(OCC(=O)N3CCCC3)cc2)C1 (centres undefined)	-14%	?	-4%	-13%	2%	-1
O=C(c1ccco1)c1cn(CCOc2ccc(Cl)cc2)c2ccccc12	?	-16%	.	-20%	?	.
Nc1ccc(Oc2ccc([N+](=O)[O-])cc2[N+](=O)[O-])cc1	?	-4%	-3%	-9%	18µM*	4
Cc1ccc(Cl)cc1Nc1nc(-c2sc(NC(=O)c3ccco3)nc2C)cs1	?	3%	-24%	-30%	?	-19
CS(=O)(=O)c1ccc(Cl)c(NC(=O)CN2CCN(S(=O)(=O)/C=C/c3ccccc3)CC2)c1	3.3µM*	?	-3%	1%	?	-17
Cc1ccc(CN(C(=O)COc2ccccc2[N+](=O)[O-])c2ccccn2)o1	?	-22%	.	-9%	?	.
C=CCONC(=O)Cc1ccccc1	-19%	0%	-12%	-2%	10%	29
O=C1N[C@@H](c2ccccc2)COC(=O)[C@H](Cc2ccc(F)cc2)C/C=C\C[C@H]1CC(=O)N(CCO)Cc1ccccc1	-10%	-4%	-1%	-13%	-2%	-22
O=C(NCCCN1CCN(c2ccccc2F)CC1)C1COc2ccccc2C1 (centres undefined)	?	-5%	.	-27%	26µM*	.
